Source: publication PMC5540273 (PLoS ONE, 2017)

Assays:
Conditions in all cases: concentration: 1 μM,replicates: in singlicate; n = 1
DYRK1B = test system: DYRK1B
DYRK2 = test system: DYRK2
EGFR = test system: EGFR
EIF2AK1 = test system: EIF2AK1
EPHA1 = test system: EPHA1
EPHA2 = test system: EPHA2
EPHA3 = test system: EPHA3
EPHA4 = test system: EPHA4
EPHA5 = test system: EPHA5
EPHA6 = test system: EPHA6
EPHA7 = test system: EPHA7
EPHA8 = test system: EPHA8
EPHB1 = test system: EPHB1
EPHB2 = test system: EPHB2
EPHB3 = test system: EPHB3
EPHB4 = test system: EPHB4
EPHB6 = test system: EPHB6
ERBB2 = test system: ERBB2
ERBB3 = test system: ERBB3
ERBB4 = test system: ERBB4
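Also: KINOMEscan kinase panel screen.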

| Compound | %Inh (DYRK1B) | %Inh (DYRK2) | %Inh (EGFR) | %Inh (EIF2AK1) | %Inh (EPHA1) | %Inh (EPHA2) | %Inh (EPHA3) | %Inh (EPHA4) | %Inh (EPHA5) | %Inh (EPHA6) | %Inh (EPHA7) | %Inh (EPHA8) | %Inh (EPHB1) | %Inh (EPHB2) | %Inh (EPHB3) | %Inh (EPHB4) | %Inh (EPHB6) | %Inh (ERBB2) | %Inh (ERBB3) | %Inh (ERBB4) |
| --- | --- | --- | --- | --- | --- | --- | --- | --- | --- | --- | --- | --- | --- | --- | --- | --- | --- | --- | --- | --- |
| Cn1ccc2ncnc(Oc3ccc(NC(=O)Nc4cncc(C(F)(F)F)c4)c(Cl)c3)c21 | 5% | 0% | 0% | 0% | 17% | 81% | 92.5% | 57% | 45% | 97.5% | 74% | 95.4% | 45% | 82% | 37% | 35% | 66% | 24% | 0% | 2% |
| CC(=O)Nc1ccc(-c2cc3ncnc(SCC(=O)O)c3s2)cc1 | 22% | 39% | 2% | 0% | 28% | 0% | 0% | 19% | 7% | 22% | 0% | 0% | 0% | 10% | 22% | 23% | 84% | 6% | 8% | 3% |
| O=C(Nc1cccc(C(F)(F)F)c1)c1cccc(Oc2ccc3nccn3n2)c1 | 14% | 6% | 13% | 0% | 7% | 42% | 11% | 17% | 11% | 10% | 5% | 27% | 20% | 9% | 12% | 23% | 12% | 0% | 40% | 0% |
| NC(=O)Nc1sc(-c2ccc(F)cc2)cc1C(N)=O [GW789449] | 52% | 25% | 23% | 0% | 60% | 25% | 0% | 14% | 7% | 11% | 0% | 0% | 24% | 0% | 14% | 20% | 64% | 15% | 54% | 3% |
| CCn1c(-c2nonc2N)nc2cncc(Br)c21 [SB-738004] | 29% | 73% | 15% | 0% | 0% | 41% | 29% | 16% | 0% | 4% | 0% | 0% | 0% | 12% | 0% | 13% | 29% | 60% | 43% | 11% |
| COc1cccc(CNC(=O)NC2CCN(c3ccnc(Nc4cc(OC)c(OC)c(OC)c4)n3)C2)c1 (stereo not shown) [GSK1379765] | 17% | 9% | 28% | 0% | 11% | 30% | 0% | 3% | 0% | 15% | 6% | 13% | 13% | 0% | 20% | 8% | 92.6% | 17% | 28% | 38% |
| C[C@@H]1CNc2c(sc3ccc4nc(-c5ccncc5)ccc4c23)C(=O)N1 | 88% | 18% | 0% | 12% | 7% | 0% | 0% | 15% | 1% | 11% | 0% | 0% | 0% | 0% | 20% | 17% | 18% | 14% | 10% | 0% |
| C[C@@H]1CNc2c(sc3ccc4nc(-c5ccc(O)cc5)ccc4c23)C(=O)N1 | 98.1% | 24% | 11% | 0% | 0% | 0% | 14% | 0% | 11% | 5% | 0% | 0% | 5% | 12% | 0% | 0% | 9% | 26% | 0% | 6% |
